Our source for the growth values is PubChem BioAssay (NCI).

What all share (assay): NCI-60 one-dose screen, 48 h (100 = growth as untreated, 0 = no growth, -100 = all killed)
One assay concerns NCI-H23 lung. Conditions: 10 µM unless noted.
The next assay concerns NCI-H226 lung. Particulars: 10 µM unless noted.
The subject of a further assay is NCI-H322M lung. Particulars: 10 µM unless noted.
A further assay has as its system HOP-62 NSCLC. Conditions: 10 µM unless noted.
Another assay deals with NCI-H460 lung. Conditions: 10 µM unless noted.
The next assay deals with HOP-92 NSCLC. Conditions: 10 µM unless noted.
The next assay concerns NCI-H522 lung. Particulars: 10 µM unless noted.
A further assay relates to 786-0 renal. Conditions: 10 µM unless noted.
The test system of a further assay is COLO 205 colon. Conditions: 10 µM unless noted.
For another assay, the system named is DU-145 prostate. Particulars: 10 µM unless noted.
For the next assay, the system named is K-562 leukemia. Conditions: 10 µM unless noted.
The next assay relates to MALME-3M melanoma. Particulars: 10 µM unless noted.
The test system of another assay is MDA-MB-231 breast. Conditions: 10 µM unless noted.
A further assay concerns RXF 393 renal. Conditions: 10 µM unless noted.
A further assay deals with SF-268 CNS. Conditions: 10 µM unless noted.
The next assay concerns SF-295 CNS. Particulars: 10 µM unless noted.
A further assay relates to SF-539 CNS. Conditions: 10 µM unless noted.
Another assay has as its system M14 melanoma. Conditions: 10 µM unless noted.
The next assay has as its system A549/ATCC NSCLC. Conditions: 10 µM unless noted.
The next assay deals with UACC-257 melanoma. Conditions: 10 µM.

This is part of a sample that, as a whole, favours compounds with a hit. Of some 83,000 tested, about 20% had one in any assay.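 Testing used 96-well plates and a 48-hour single-concentration exposure. Example: -40 means 40% of the starting cells died.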 A number with no mark means an inactive call. Activity calls are given as the source filed them. The calls were made as follows: active = growth percent below 10; inactive = the rest.

Consider `c1ccc2c(c1)Oc1ccccc1C2C1c2ccccc2Oc2ccccc21`, for which the growth is 90.6% in the assay on NCI-H23 lung; 103% with NCI-H226 lung; 94.1% in the assay with NCI-H322M lung; 89.6% in the assay with HOP-62 NSCLC; 95.9% with NCI-H460 lung; 94.8% in the assay with HOP-92 NSCLC. The growth was 87.6% in the assay with NCI-H522 lung; 94.1% with 786-0 renal; 99.5% with COLO 205 colon; 93.6% with DU-145 prostate; 93.6% with K-562 leukemia; 108% with MALME-3M melanoma. Also, the growth in the assay on MDA-MB-231 breast is 93.1%; with RXF 393 renal, 94.2%; in the assay on SF-268 CNS, 97.2%; in the assay on SF-295 CNS, 96.1%; with SF-539 CNS, 96.5%; with M14 melanoma it was 99.1%.

As to `c1ccc2nc(-c3ccc4ccccc4n3)ccc2c1`, the growth is 88.5% with NCI-H23 lung; 85.9% with NCI-H226 lung; 95.8% with NCI-H322M lung; 82.8% with HOP-62 NSCLC; 103% in the assay on NCI-H460 lung; 83% in the assay on HOP-92 NSCLC. Besides, the growth in the assay with NCI-H522 lung was 70%; in the assay with A549/ATCC NSCLC, 102%; with COLO 205 colon, 106%; in the assay with DU-145 prostate it was 106%; in the assay with K-562 leukemia it was 93.3%; with MALME-3M melanoma, 83.5%. The growth with RXF 393 renal is 117%; in the assay on SF-268 CNS, 95.9%; in the assay on SF-295 CNS it was 93.5%; with SF-539 CNS, 88.3%; in the assay on UACC-257 melanoma, 106%; in the assay on M14 melanoma it was 90.2%.

For the compound `Clc1ccc(-c2nc(-c3ccco3)cn3ccnc23)cc1`, the growth with NCI-H23 lung is 61%; with NCI-H226 lung it was 46.3%; in the assay on NCI-H322M lung, 11.4%; with HOP-62 NSCLC, 31.4%; with NCI-H460 lung it was 14.5%; in the assay with HOP-92 NSCLC it was 34.7%. Further, the growth in the assay with NCI-H522 lung is 61.5%; with 786-0 renal, -41.1% (active); in the assay on COLO 205 colon, 75%; in the assay on DU-145 prostate, 67.3%; with K-562 leukemia, 68.9%; in the assay with MALME-3M melanoma, 77%. For the same compound, the growth is 41.6% in the assay on RXF 393 renal; 64.3% in the assay with SF-268 CNS; 15.1% in the assay on SF-295 CNS; 62.2% with SF-539 CNS; 75.2% in the assay on UACC-257 melanoma; 97.4% in the assay with M14 melanoma.

In the case of `COc1ccc(/C=C2\C(=O)N(C(=O)c3csc(NC(C)=O)n3)N=C2C)cc1`, the growth is 102% with NCI-H23 lung; 104% with NCI-H226 lung; 96.7% with NCI-H322M lung; 100% in the assay on HOP-62 NSCLC; 105% in the assay with NCI-H460 lung; 99.8% with HOP-92 NSCLC. In addition, the growth in the assay with NCI-H522 lung was 85.2%; in the assay on 786-0 renal, 100%; with COLO 205 colon, 99.3%; in the assay with DU-145 prostate, 108%; in the assay on K-562 leukemia, 95.3%; with MALME-3M melanoma, 90.5%. The growth in the assay with MDA-MB-231 breast was 105%; with SF-268 CNS it was 99.1%; in the assay with SF-295 CNS it was 105%; in the assay with SF-539 CNS, 104%; in the assay with UACC-257 melanoma, 89.2%; in the assay on M14 melanoma, 98.7%.

For `CC(Br)C(OC(=O)c1ccccc1Cl)c1cc2c(cc1Br)OCO2` (stereo unspecified), the growth was 78.3% in the assay on NCI-H23 lung; 76.6% in the assay with NCI-H226 lung; 82.7% in the assay on NCI-H322M lung; 108% in the assay on HOP-62 NSCLC; 91.8% in the assay with NCI-H460 lung; 68.5% with HOP-92 NSCLC. Also, the growth in the assay on NCI-H522 lung was 87.9%; in the assay on 786-0 renal, 80.7%; in the assay with COLO 205 colon, 126%; in the assay on DU-145 prostate, 92.7%; in the assay with K-562 leukemia it was 94.6%; in the assay with MALME-3M melanoma, 92.9%. Moreover, the growth in the assay with MDA-MB-231 breast is 94.3%; in the assay on RXF 393 renal, 77.8%; in the assay with SF-268 CNS it was 86.1%; with SF-295 CNS it was 101%; in the assay with SF-539 CNS, 100%; in the assay on M14 melanoma, 86.6%.

Consider `CCCC1OC(c2ccc(C(C)C)cc2)OCC1CC` (stereo unspecified), for which the growth in the assay with NCI-H23 lung was 98.8%; in the assay on NCI-H226 lung, 100%; in the assay on NCI-H322M lung, 98%; in the assay with HOP-62 NSCLC it was 74%; in the assay on NCI-H460 lung it was 123%; in the assay on HOP-92 NSCLC, 101%. For the same compound, the growth was 87.2% in the assay on NCI-H522 lung; 75.8% with A549/ATCC NSCLC; 99.6% with COLO 205 colon; 110% with DU-145 prostate; 102% in the assay on K-562 leukemia; 106% in the assay on MALME-3M melanoma. In addition, the growth is 107% with MDA-MB-231 breast; 115% with RXF 393 renal; 103% in the assay on SF-268 CNS; 104% in the assay on SF-295 CNS; 96.3% in the assay on SF-539 CNS; 101% with M14 melanoma.

As for `C/C1=C\CCC2(C)OC2CC2CCC(C)(O)C(CC1)C2(C)C` (stereo unspecified), the growth is 99% with NCI-H23 lung; 107% in the assay with NCI-H226 lung; 96.5% in the assay with NCI-H322M lung; 101% in the assay on HOP-62 NSCLC; 106% in the assay on NCI-H460 lung; -16.4% (active) in the assay with HOP-92 NSCLC. Further, the growth in the assay with NCI-H522 lung was 88%; with 786-0 renal, 98.9%; in the assay with COLO 205 colon it was 109%; in the assay on DU-145 prostate, 96.1%; with K-562 leukemia it was 104%; with MALME-3M melanoma, 93.5%. In addition, the growth was 105% in the assay with MDA-MB-231 breast; 103% in the assay on SF-268 CNS; 55.5% in the assay on SF-295 CNS; 88.1% in the assay with SF-539 CNS; 98.7% with M14 melanoma.

`Cc1cc(C)c(NC(=O)c2sc3nc4c(cc3c2N)CN(Cc2ccccc2)CC4)c(C)c1`: the growth in the assay with NCI-H23 lung was 55.2%; in the assay with NCI-H226 lung, 49.5%; with NCI-H322M lung, 39.3%; with HOP-62 NSCLC, 33.7%; in the assay with NCI-H460 lung it was 10.8%; with HOP-92 NSCLC it was 37.7%. The growth in the assay with NCI-H522 lung was 13.5%; in the assay with 786-0 renal it was 39%; in the assay on COLO 205 colon it was 12.3%; in the assay with DU-145 prostate, 27.6%; in the assay on K-562 leukemia it was 9.63% (active); in the assay with MDA-MB-231 breast, 44%. The growth with RXF 393 renal is 26.1%; in the assay on SF-268 CNS it was 36.5%; in the assay with SF-295 CNS it was 21.9%; with SF-539 CNS it was 8.37% (active); in the assay on UACC-257 melanoma, 48%; in the assay with M14 melanoma, 40.2%.

Consider `O=C(O)C(=Cc1c2ccccc2cc2ccccc12)C(=O)O`, for which the growth with NCI-H23 lung is 91.3%; in the assay with NCI-H226 lung it was 109%; in the assay on NCI-H322M lung, 100%; in the assay with HOP-62 NSCLC it was 105%; in the assay on NCI-H460 lung, 112%; in the assay on HOP-92 NSCLC it was 105%. In addition, the growth was 89.7% in the assay on NCI-H522 lung; 106% in the assay with 786-0 renal; 113% in the assay on COLO 205 colon; 118% with DU-145 prostate; 100% in the assay on K-562 leukemia; 97.9% in the assay on MALME-3M melanoma. Further, the growth in the assay with MDA-MB-231 breast was 103%; in the assay with RXF 393 renal, 115%; in the assay with SF-268 CNS it was 108%; with SF-295 CNS it was 100%; in the assay on SF-539 CNS, 97.3%; with M14 melanoma it was 100%.
